Marburg entry inh – qHTS for inhibitors of binding or entry into cells for Marburg Virus. Marburg virus pseudotyped entry inhibition, cell reporter. AID 540276, 2011. Potency, µM (titrated, usually from 37.8 µM), without a hit: top-dose activity change, negative = inhibition, hits mostly inhibitors. hit rate 1.8% among 300,000; calls by dose curve; tested in HEK293 cells; further: potency means the concentration at half of the fitted maximal effect; on the % scale 0 is the no-effect control and ±100 the full control effect
Lassa entry inh – qHTS for Inhibitors of binding or entry into cells for Lassa Virus | hit rate 1.2% among 300,000 | AID 540256, 2011 | Potency, µM (doses to about 37.9 µM), for the others: top-dose activity change, negative = inhibition, usual class: inhibitors | Lassa virus pseudotype entry inhibition, cell reporter; calls by dose curve; tested in HEK293 cells; further: potency means the concentration at half of the fitted maximal effect; on the % scale 0 is the no-effect control and ±100 the full control effect; nearly all actives have a fitted effect of over 50% in size
Vaccinia Venus – qHTS for Stage-Specific Inhibitors of Vaccinia Orthopoxvirus: Venus Reporter Primary qHTS | Vaccinia virus Venus reporter expression, fluorescence | Potency, µM (titrated, usually from 36.5 µM), for inactives: at the top dose activity change, negative = inhibition, hits mostly inhibitors | hit rate 0.46% among 330,000; calls by dose curve; tested in A549 cells; further: potency means the concentration at half of the fitted maximal effect; on the % scale 0 is the no-effect control and ±100 the full control effect; nearly all actives have a fitted effect of over 30% in size
VACV mCherry inh – qHTS for Stage-Specific Inhibitors of Vaccinia Orthopoxvirus: mCherry Reporter Primary qHTS. Vaccinia virus mCherry reporter infection, fluorescence. Potency, µM (titrated, usually from 36.5 µM), inactives show at the highest dose activity change, negative = inhibition, hits mostly inhibitors. hit rate 0.63% among 310,000. AID 720579, 2013; calls by dose curve; tested in A549 cells; further: potency means the concentration at half of the fitted maximal effect; on the % scale 0 is the no-effect control and ±100 the full control effect; nearly all actives have a fitted effect of over 35% in size
CHX counter – Cycloheximide Counterscreen for Small Molecule Inhibitors of Shiga Toxin; cell reporter, cycloheximide protein synthesis inhibition counterscreen; max response, %; hit rate 12% among 300,000; AID 2314, 2010; in the data active means max response mostly above about 13%, no sharp cut-off; inactive means mostly below about 14%; further: read at 38.3 µM for the half of the compounds with a filed dose; 0% is about no effect
Shiga toxin inh – A qHTS for Small Molecule Inhibitors of Shiga Toxin. Vero cells, Shiga toxin protein synthesis inhibition reporter. inhibition, % at 38.7 µM. hit rate 9.2% among 290,000. AID 2315, 2010; in the data active means inhibition mostly above about 28%, no sharp cut-off; inactive means mostly below about 43%; further: 0% is about no effect
* marks the source's active call; other numbers are inactive results; i = inactive; u = inconclusive; x = no result shown; [ ] = remark or other dose. The sample as a whole holds a higher share of hits than the screen did.

SMILES	Marburg entry inh	Lassa entry inh	Vaccinia Venus	VACV mCherry inh	CHX counter	Shiga toxin inh
COc1ccc(NC(=O)CSCC(=O)N=c2sccn2C)cc1	x	x	x	x	1	-3
O=C(Nc1ccc2cccnc2c1)c1ccc(Br)cc1	x	x	x	x	24*	x
CCOC(=O)c1nn(-c2ccc(C)c(C)c2)cc1O	-2%	10%	-26%	-30%	42*	94*
Cc1ccc(-c2cc(C(=O)N3CCN(c4ccc(F)cc4)CC3)c3ccccc3n2)o1	u	u	-22%	x	29*	45
Cc1ccc(Cn2c(/C=C/c3ccco3)nc3ccccc32)cc1	u	20%	10%	-11%	103*	161*
CCc1nc2ccccc2c(C(=O)OCC(=O)N(CCOC)c2c(N)n(Cc3ccccc3)c(=O)[nH]c2=O)c1C	u	6%	-19%	-21%	x	x
O=C(COc1cccc(Br)c1)N/N=C1\CCSC1	u	u	5%	-3%	-1	-8
C/C(=N\NC(=O)c1cccc(N/N=C(\C)c2ccco2)c1)c1ccco1	x	x	-6%	-3%	29*	90*
COc1cccc(CO[C@H]2C=C[C@@H](c3ccccc3)O[C@H]2CN=[N+]=[N-])c1	-17%[14.2 µM]	x	x	x	x	x
COCc1cc(CN(C)C(=O)c2oc3c(F)cccc3c2C)[nH]n1	1%[46.1 µM]	10%[46.1 µM]	-12%	-26%	24*	13
CC(C)c1ccc(OCc2ccc(C(=O)N3CCN(c4ccccn4)CC3)cc2)cc1	u	u	-29%	x	30*	170
COc1ccc(-n2c(O)c(/C(C)=N/N3CCCCCC3)c(=O)[nH]c2=O)cc1	u	2.2µM*	-4%	-16%	-1	7
CC(=N)c1c(O)c2ccccc2oc1=O	x	x	x	x	26*	53*
CN(C)c1ncnc2c1ncn2C1OC(CO)C(O)C1O (stereo unspecified)	u	u	10µM*	13µM*	-3	-8
O=c1cc(/C=C/c2ccc([N+](=O)[O-])cc2)c2ccccc2[nH]1	x	x	-13%	i	x	x
COC(=O)c1ccc(NC(=O)Nc2ccc([N+](=O)[O-])cc2)cc1	x	x	x	x	0	-7
CCC(C)C(N)C(=O)NC(CC(N)=O)C(=O)NC(CC(C)C)C(=O)NC(CCCCN)C(=O)NC(C)C(=O)NC(CC(C)C)C(=O)NC(C)C(=O)NC(C)C(=O)NC(CC(C)C)C(=O)NC(C)C(=O)NC(CCCCN)C(=O)NC(CCCCN)C(=O)NC(C(=O)NC(CC(C)C)C(N)=O)C(C)CC (stereo unspecified)	x	x	x	x	-9	-16
CCOc1ccccc1NC(=O)c1cc2ccccc2oc1=O	u	2%	-11%	-6%	10	13
O=[S+]1([O-])N[C@@H]2Cc3ccccc3[C@@H]2Oc2cc(Br)ccc21	x	-3%[46.1 µM]	x	x	x	x
O=C(COc1ccc(Cl)cc1Cl)N/N=C/CCc1ccccc1	19%	0%	-6%	-8%	-2	-14
CCC(=O)Nc1ccc(C(=O)OCc2ccccc2Cl)cc1	-18%	u	-1%	-10%	33*	18
COc1cc2c(cc1NC(=O)COc1ccc(Cl)cc1Br)oc1ccccc12	-2%[46.1 µM]	-1%[46.1 µM]	-13%	-10%	x	x
Oc1ccc(/C=N/Nc2cc(N3CCOCC3)nc(N3CCOCC3)n2)cc1	6.5µM*	-19%	-26%	-19%	x	x
O=C(NCC1Cc2cccc(-c3cccnc3)c2O1)c1ccc2cc[nH]c2c1 (stereo unspecified)	x	x	-15%	i	x	x
COC(=O)Nc1ccc2c(c1)OCO2	-3%	5%	x	x	12	28
SMILES	Marburg entry inh	Lassa entry inh	Vaccinia Venus	VACV mCherry inh	CHX counter	Shiga toxin inh
COc1ccc(C)cc1NC(=O)NC1CCCc2ccccc21 (stereo unspecified)	2%[46.1 µM]	12%[46.1 µM]	u	u	-4	-3
O=C(NC1CC1)[C@@H]1C[C@H](Sc2nc3ccccc3[nH]2)CN1CC1CCCCC1	x	x	-12%	-18%	x	x
O=C(N/N=C/c1ccccn1)c1cc(-c2cccc3ccccc23)n[nH]1	4%	u	x	x	13*	-24
Cc1nc2c(ccc3nc(NC(=O)C4CC4)sc32)s1	u	u	u	u	52*	85*
CC(=O)c1cccc(NC(=O)C2CCCN(c3nnc(-n4cccc4)s3)C2)c1 (stereo unspecified)	x	0%[46.1 µM]	-8%	-6%	x	x
O=C(CSc1nnc(C2CC2)n1CC1CCCO1)Nc1cccc(Cl)c1 (stereo unspecified)	25%[46.1 µM]	-1%	-2%	-27%	-3	-5
Cc1ccc(-c2cc(=O)c3cc(F)ccc3[nH]2)cc1	-22%	15%	-17%	i	16*	18

Compound activity from PubChem.
